Bioassay records (PubChem BioAssay)
TbPYK inhibitor – qHTS of Trypanosoma Brucei Inhibitors | AID 624173, 2012 | TbPYK enzyme, Kinase-Glo Plus ATP luminescence, 45 min | 410,000 compounds, 0.12% hits | Potency, µM (highest dose often 76.8 µM), without a hit: at the highest dose activity, negative = inhibition, actives largely listed as inhibitors | pyruvate kinase (Trypanosoma brucei), Q57TT1; further: nearly all actives have a fitted effect of over 50% in size
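ADP (130 uM final) triggers the TbPYK reaction after compound addition; incubation is 45 min at room temperature. Kinase-Glo Plus is then added and luminescence imaged. Normalized data are fitted to concentration-effect curves.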
FMDV antiviral – High Throughput Screening for Foot and Mouth Disease Virus Antivirals; Potency, µM (highest dose often 57.9 µM), without a hit: at the highest dose activity change, negative = inhibition, actives largely listed as inhibitors; 410,000 compounds, 1.2% hits; AID 1159524, 2015; FMDV antiviral cell-based qHTS; calls by dose curve; tested in HEK293T cells; further: read-out not given here; nearly all actives have a fitted effect of over 45% in size
RE007 growth inh – qHTS Assay for Inhibitors of the HIV-1 protein Vpr | S. pombe RE007 Vpr strain, BacTiter-Glo ATP luminescence, 24 h | Potency, µM (top dose mostly 92.2 µM), for inactives: top-dose activity change, negative = less growth, most hits filed as inhibitors | 360,000 compounds, 0.21% hits | AID 651644, 2012; active means well fitted falling curve with a large enough effect; inconclusive means small, poorly fitted or top-dose-only effect; inactive means no such curve, though single readings can be large or run the other way; further: nearly all actives have a fitted effect of over 50% in size
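Fission yeast strain RE007, carrying one chromosomally integrated HIV-1 vpr copy, was seeded at OD 0.01 in PMG+AL medium with 23 nL pinned compound. After 24 h at 30 °C and 99% humidity, viability was read by BacTiter-Glo luminescence.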
Sm TGR inh – qHTS Assay for the Inhibitors of Schistosoma Mansoni Peroxiredoxins. 360,000 compounds, 3% hits. purified TGR, DTNB reduction, TNB absorbance 405 nm. Potency, µM (series often up to 114 µM), inactives show at the highest dose activity change, negative = inhibition, hits mostly inhibitors. Schistosoma mansoni thioredoxin glutathione reductase (TGR), Q962Y6. AID 485364, 2010; further: nearly all actives have a fitted effect of over 60% in size
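TGR 20 nM + NADPH 100 uM (dispensed conc.), cpd preinc 15 min RT; start with NADPH (500 uM addition) then DTNB (15 mM addition). Kinetic TNB absorbance, 405 nm filter. Four-parameter Hill fit across titration.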
* hit, by the source's call; ? = inconclusive; . = no result given; [ ] = dose if it differs, or a comment. Compounds with a hit are over-represented: about 3.7% of the library has one in this group of screens. Unless noted, the call rests on the fitted dose curve; in most records, active means well fitted curve in the direction sought with a large enough effect; inconclusive means small, poorly fitted or top-dose-only effect, or another doubt; inactive means no such curve, though single readings can be large; an effect the other way counts as inactive or inconclusive. On the % scale 0 is the no-effect control and ±100 the full control effect; potency means the concentration at half of the fitted maximal effect.

SMILES	TbPYK inhibitor	FMDV antiviral	RE007 growth inh	Sm TGR inh
CCOC(=O)[C@]12Cc3cc4ccccc4cc3[C@H]1N(Cc1ccccc1)C(=O)c1cc(OC)ccc12	0%	7.9µM*	-5%	.
CCOc1ccc(NC(=O)Cn2c(=O)oc3cc(S(=O)(=O)NC4CCCC4)ccc32)cc1	-5%	27%	.	-1%
O=C1C=CC(=Nc2ccc3c(c2)Cc2cc(F)ccc2-3)O1	?	11%	3.2µM*	.
COc1cc2c(cc1OC)C(c1ccc(-c3ccc(Cl)cc3Cl)o1)=NCC2	-7%	14µM*	?	-21%
COc1ccc2c(c1)Cc1sc(NC(=O)c3ccco3)nc1-2	-18%	-3%	-12%	-4%
COc1cc(=O)n2c(c1C(=O)NC(C)c1ccco1)CCN(C(=O)c1cc(C)cc(C)c1)CC2 (centres undefined)	.	28%	.	.
O=C(Cn1nnc(-c2ccccc2)n1)c1ccccc1	4%	.	-1%	-2%
CC1(C)CC(NC(=O)c2ccc(-c3ccc([N+](=O)[O-])cc3)o2)CC(C)(C)N1	-5%	-15%	2%	40µM*
CC(C)C(NS(C)(=O)=O)c1nnc2n1CCN(Cc1ccc3cccnc3c1)CC2 (centres undefined)	.	9%	.	.
CCN=c1scc(-c2ccc(F)cc2)n1/N=C/c1ccccn1	1%	-14%	5%	14%
COc1cc(CNc2nc(C)c(-c3ccn(C4Cc5ccccc5C4)n3)s2)cc2c1OCO2	.	-15%	.	.
C/C=C/C=C/C(=O)Nc1nccs1	-16%	49%	-7%	35µM*
O=C(CF)NC(NC(=S)Nc1cccc([N+](=O)[O-])c1)C(Cl)(Cl)Cl (centres undefined)	-11%	-24%	-3%	?
COc1ccc(NC(=O)c2c(-c3ccccc3)c(-c3ccccc3)nn(C)c2=O)cc1OC	-7%	-19%	.	2%
O=C(Nc1ccc(F)cc1)c1cccc(N2C(=O)C3C4CCC(C4)C3C2=O)c1 (centres undefined)	-6%	-20%	14%	-2%
COC(=O)C1=C(C)N(Cc2ccco2)C(=O)N[C@@H]1c1cccc(C(F)(F)F)c1	.	.	.	28µM*
CCOC(=O)C1Nc2ccc(C(=O)O)cc2C2C=CCC12 (centres undefined)	-11%	-8%	0%	?
COc1ccc(N(Cc2cccs2)C(=O)Nc2cccc(Cl)c2)cc1	-1%	-7%	.	1%
Nc1nc(N)c(N=Nc2ccc(Cl)cc2)c(=O)[nH]1	2%	32%	-5%	1%
O=c1n(Cc2cccc(F)c2)c2ccccc2c2nc(-c3ccccc3)nn12	-4%	-1%	.	6%
O=C(Nc1ccccc1)c1ccc(-c2ccc([N+](=O)[O-])cc2)o1	-10%	1%	16%	3.5µM*
CC(=O)N1CCN(c2ccc(Nc3nc(C)nc4c3oc3ccccc34)cc2)CC1	-1%	25µM*	9%	30%
O=C(O)c1cccc(-n2cccc2/C=C/[N+](=O)[O-])c1	?	-6%	-11%	4.5µM*
C=CCNC(=O)c1c(N)n(Cc2ccco2)c2nc3ccccc3nc12	?	-27%	-5%	45µM*
COc1ccc(OC)c(CCNC(=O)c2c(C)oc3ncn(CC(C)C)c(=O)c23)c1	4%	-23%	.	12%
SMILES	TbPYK inhibitor	FMDV antiviral	RE007 growth inh	Sm TGR inh
Cc1ccc(C)c(NC(=O)C(=O)NCC(c2cccnc2)N2CCN(c3ccc(F)cc3)CC2)c1 (centres undefined)	2%	?	.	-15%
COc1ccc(C(=O)Nc2sc3c(c2C#N)CCN(C(C)=O)C3)cc1	-11%	9%	-5%	13%
CSc1sc(-c2n[nH]c(=S)n2C)c2c1C=CCC2	?	22%	-3%	25µM*
O=C(c1cccs1)N(Cc1cccnc1)c1nc2c(Cl)cccc2s1	-12%[15.4 µM]	-13%	.	-2%
COCCn1c(C)cc(C(=O)COc2nc3ccccc3nc2C)c1C	-2%	-29%	4%	-1%
COc1ccc(N2CSC3=C(C#N)C(c4cccs4)CC(=O)N3C2)cc1 (centres undefined)	-5%	3%	-15%	22µM*
O=C(Nc1cccnc1)c1ccc(C(=O)Nc2cccnc2)cc1	1%	-16%	-1%	8%
COc1ccc(NC(=S)NC(NC(=O)CF)C(Cl)(Cl)Cl)cc1[N+](=O)[O-] (centres undefined)	-8%	-3%	-3%	35µM*
CN(C)N1C(=O)CC(N2CCCC2)C1=O (centres undefined)	-4%	-5%	?	22µM*
CCOc1ccccc1N1CCN(C(=O)c2ccc(Cl)c(S(=O)(=O)N3CCCCC3)c2)CC1	-3%	32µM*	0%	-3%
COC(=O)c1[nH]c2ccc(C)cc2c1NC(=O)CN1CCN(c2ccc(F)cc2)CC1	-8%	25µM*	1%	-6%
O=C(Cn1c(=O)n(Cc2ccccc2)c(=O)c2oc3ccccc3c21)Nc1ccc(Cl)cc1	-9%	-20%	.	-32%
COc1ccc(CCNC(=O)c2ccc(-c3ccc([N+](=O)[O-])cc3)o2)cc1OC	-5%	18µM*	-7%	40µM*
C=CCNC1=C2C[C@@H](C)C[C@H](OC)[C@H](O)[C@@H](C)/C=C(\C)[C@H](OC(N)=O)[C@@H](OC)/C=C\C=C(/C)C(=O)NC(=CC1=O)C2=O	-10%	.	.	.
CCOC(=O)N1CCc2c(sc(NC(=O)c3ccc(S(=O)(=O)N4CCCC4)cc3)c2C#N)C1	?	18µM*	2%	-18%
C[C@@H]1NCCc2cc(O)c(O)cc21	0%	-23%	8%	45µM*
CSCCC(NS(=O)(=O)c1ccc(Cl)cc1)C(=O)OCC(=O)c1c(C)[nH]c2ccccc12 (centres undefined)	-10%	35µM*	3%	-11%
O=C(Sc1ccccc1)c1cccc(Cn2cc(C(F)(F)F)ccc2=O)c1	0%	-12%	-3%	22µM*
COc1ccc(CC(=O)NCc2ccc3c(c2)CCN3C(=O)c2cccc(C)c2)cc1	5%	?	.	-6%
Cc1cccc(C(=O)N[C@H]2CC[C@@H](n3cc(C(=O)N4CCCC4)nn3)CC2)c1	.	-8%	.	.
CCc1ccc(C2CC(=O)N3CN(c4ccccc4)CSC3=C2C#N)cc1 (centres undefined)	4.5µM*	-14%	0%	35µM*
CC1(C)CC(=O)C(C(C2=C(O)CC(C)(C)CC2=O)c2ccco2)C(=O)C1 (centres undefined)	?	?	13%	?
Cc1cc(C)c2c(NC(=S)NC(=O)c3ccccc3)nn(C)c2n1	0%	2%	-7%	?
CC(C)N1CCc2c(sc(NC(=S)NC(=O)c3ccccc3)c2C#N)C1	0%	19%	-7%	-16%
CCOC(=O)[C@]12Cc3cc(OC)ccc3[C@H]1N(Cc1ccccc1)C(=O)c1cc(OC)ccc12	1%	-15%	-8%	.
SMILES	TbPYK inhibitor	FMDV antiviral	RE007 growth inh	Sm TGR inh
Cc1ccc(-c2nn3c(C)nnc3s2)cc1NC(=O)c1ccc(Br)o1	0%	-24%	2%	50µM*
CCC(c1n[nH]c(=S)n1-c1ccccc1)N(C)C (centres undefined)	?	0%	10%	8%
O=C(NCCc1ccccn1)c1cccc(S(=O)(=O)N2CCc3ccccc32)c1	0%	5%	1%	40µM*
NC1=NC(=O)/C(=C\c2ccco2)S1	-22%	36%	-22%	3.2µM*
CCN(CC)CC(=O)Nc1sc(C)cc1C(=O)c1ccccc1	-1%	-27%	-9%	-12%
CCNc1ncc2nc(-c3ccccc3)c(=O)n(CCOC)c2n1	.	8%	.	.
